Assay results taken from PubChem BioAssay (NCATS).
Records with an inconclusive call do not appear. Calls of active or inactive are those of the source. Unless noted, calls follow the shape of the dose curve; as a rule, active = well fitted cell-killing curve with a large enough effect; inconclusive = small, poorly fitted or top-dose-only effect; inactive = flat fitted curve, though single readings scatter.

What was measured:
[1] = Cell Viability - LYMP2-006 (AID 978); also: % is scaled to controls: 0 for no effect and ±100 for the full control effect; nearly all actives have a fitted effect of over 60% in size
Outline: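 Potency values are Hill-fit AC50s for decreases in intracellular ATP (CellTiter-Glo luminescence). LYMP2-006 lymphoblastoid cells, 2500 per well, were exposed to compound in complete culture medium for 24 hr at 37 C.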

[2] = Cell Viability - LYMP2-007 (AID 979);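 also: cells exposed to compound for 24 h before reading; 0% = DMSO only and the negative end = 92 µM tetraoctylammonium bromide; nearly all actives have a fitted effect of over 60% in size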
Outline: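 Acute toxicity is scored as a concentration-dependent fall in intracellular ATP in human lymphoblastoid cells treated 24 hr at 37 C, measured by luciferase luminescence; Hill-equation modelling yields AC50.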

[3] = Cell Viability - LYMP2-008 (AID 980); also: % is scaled to controls: 0 for no effect and ±100 for the full control effect; nearly all actives have a fitted effect of over 60% in size
Outline: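 Acute cytotoxicity is scored as concentration-dependent loss of cellular ATP in a human lymphoblastoid line after 24 hr treatment at 37 C. ATP is quantified by luciferase luminescence.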

[4] = Cell Viability - LYMP2-010 (AID 981); also: % is scaled to controls: 0 for no effect and ±100 for the full control effect; nearly all actives have a fitted effect of over 55% in size
Outline: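 Acute toxicity is scored as a concentration-dependent loss of cellular ATP in human lymphoblastoid cells after 24 hr compound exposure in complete medium. Tetraoctylammonium bromide is the positive control.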

[5] = Cell Viability - LYMP2-012 (AID 982);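 also: cellular ATP by luciferase luminescence where a drop means cytotoxicity; cells exposed to compound for one day before reading; 0% = DMSO only and full loss = 92 µM tetraoctylammonium bromide; nearly all actives have a fitted effect of over 55% in size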
[6] = Cell Viability - LYMP2-014 (AID 983);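 also: plate controls were DMSO only for no effect and 92 µM tetraoctylammonium bromide for full effect; nearly all actives have a fitted effect of over 50% in size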
Outline: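 Decrease in intracellular ATP after 24 hr treatment at 37 C, measured by luciferase luminescence, indicated cytotoxicity. Concentration-response data were fitted with the standard Hill equation to give AC50.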

[7] = Cell Viability - LYMP2-016 (AID 984); also: % is scaled to controls: 0 for no effect and ±100 for the full control effect; nearly all actives have a fitted effect of over 55% in size
Outline: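 Cytotoxicity was scored by luminescent ATP content (CellTiter-Glo) after 24 h compound exposure at 37 C of a human lymphoblastoid line at 2500 cells/well. Concentration-response data were fitted to the Hill equation for AC50.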

[8] = Cell Viability - LYMP2-018 (AID 985);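 also: compound exposure lasted 24 hr at 37 °C; plate controls were DMSO only for no effect and tetraoctylammonium bromide at 92 µM for full effect; nearly all actives have a fitted effect of over 50% in size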
Outline: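 Acute cytotoxicity is scored as a concentration-dependent drop in intracellular ATP after 24 hr exposure of the lymphoblastoid line in complete culture medium, measured by luciferase luminescence. Potency is expressed as AC50 from Hill modelling.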

[9] = Cell Viability - LYMP2-020 (AID 986);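 also: plate controls were DMSO only for no effect and tetraoctylammonium bromide at 92 µM for full effect; nearly all actives have a fitted effect of over 55% in size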
Outline: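 Acute cytotoxicity in a human lymphoblastoid line is scored as a concentration-dependent fall in cellular ATP after 24 hr at 37 C in complete medium. The positive control is tetraoctylammonium bromide, and potency is given as Hill-fit AC50.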

[10] = Cell Viability - LYMP2-022 (AID 987)
Outline: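 Acute toxicity in a human lymphoblastoid line is scored as decreased intracellular ATP after 24 hr compound treatment at 37 C. ATP is measured by CellTiter-Glo luminescence; curves are fitted with the Hill equation to give AC50.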

[11] = Cell Viability - LYMP2-024 (AID 988);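 also: plate controls were DMSO only for no effect and 92 µM tetraoctylammonium bromide for full effect; nearly all actives have a fitted effect of over 60% in size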
Outline: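 Acute toxicity is measured as concentration-dependent loss of intracellular ATP in a human lymphoblastoid line treated 24 hours at 37 C. Luciferase luminescence quantifies ATP; AC50 values come from standard Hill-equation modelling.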

[12] = Cell Viability - LYMP2-026 (AID 989); also: % is scaled to controls: 0 for no effect and ±100 for the full control effect; nearly all actives have a fitted effect of over 50% in size
Outline: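 Concentration-dependent loss of intracellular ATP in human lymphoblastoid cells after 24 hr at 37 C, quantified by luciferase luminescence. AC50 derived from standard Hill equation.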

[13] = Cell Viability - LYMP1-002 - Assay at 24 hr (AID 993); also: % is scaled to controls: 0 for no effect and ±100 for the full control effect
Outline: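 qHTS, LYMP1-002 lymphoblastoid, 24 h cpd, 37 C, CellTiter-Glo ATP luminescence; AC50 via Hill eq.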

[14] = Cell Viability - LYMP1-002 - Assay at 40 hr (AID 994)
Outline: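 Viability in the human lymphoblastoid line was measured as intracellular ATP via CellTiter-Glo after 40 hr compound exposure. Tetraoctylammonium bromide served as positive control.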

[15] = qHTS Assay for Lipid Storage Modulators (AID 1519; calls by dose curve; as to activity change, negative = inhibition: % is scaled to controls: 0 for no effect and ±100 for the full control effect); settings: Drosophila S3 cells, BODIPY lipid droplet/cell ratio, laser cytometry, cells loaded with oleic acid
Outline: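 Cells seeded at 5,000 per well were treated with compounds over a concentration series and loaded with oleic acid (400 uM, as added). Lipid droplet fluorescence (488 nm excitation, 500-530 nm channel) was read by laser-scanning cytometry and normalized to 20 uM Triacsin C.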

[16] = qHTS Assay for Identification of Small Molecule Inducers of Hypoxia Response (AID 2120; active = well fitted curve in the direction sought with a large enough effect in the signal ratio, with a control signal flat, not every such curve was filed as active; the % refers to the signal ratio; also: 0% is about no effect)
Outline: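 Induction of beta-lactamase reporter activity was measured in CellSensor HRE-bla ME-180 cells after 17 h compound treatment at 37 degrees C, using CCF4 substrate and the 460nm/530nm emission ratio to derive AC50 values.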

[17] = molecular target: Estrogen receptor (Homo sapiens) (UniProt P03372); test: qHTS assay for small molecule antagonists of estrogen receptor alpha signaling (AID 588513; active = well fitted curve in the direction sought with a large enough effect in the signal ratio, with a control signal flat, not every such curve was filed as active; the % refers to the signal ratio; also: % is scaled to controls: 0 for no effect and ±100 for the full control effect)
Sequence of Estrogen receptor (Homo sapiens) (P03372 whole entry, looked up): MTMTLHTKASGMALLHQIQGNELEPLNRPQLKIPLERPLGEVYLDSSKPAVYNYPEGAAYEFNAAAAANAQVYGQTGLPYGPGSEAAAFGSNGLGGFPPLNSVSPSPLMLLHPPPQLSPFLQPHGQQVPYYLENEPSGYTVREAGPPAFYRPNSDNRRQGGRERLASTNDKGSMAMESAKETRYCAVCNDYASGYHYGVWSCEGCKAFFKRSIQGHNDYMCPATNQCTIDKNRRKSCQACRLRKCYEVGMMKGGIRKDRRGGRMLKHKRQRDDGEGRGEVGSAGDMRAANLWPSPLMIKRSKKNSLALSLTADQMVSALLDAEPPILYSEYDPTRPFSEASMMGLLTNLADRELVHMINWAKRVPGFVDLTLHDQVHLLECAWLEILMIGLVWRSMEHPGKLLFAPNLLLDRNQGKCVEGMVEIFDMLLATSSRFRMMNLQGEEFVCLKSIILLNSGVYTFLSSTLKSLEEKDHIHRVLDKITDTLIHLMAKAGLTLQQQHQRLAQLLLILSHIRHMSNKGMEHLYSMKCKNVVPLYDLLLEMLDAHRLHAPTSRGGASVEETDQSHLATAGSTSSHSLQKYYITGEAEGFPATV
Outline: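 Antagonist mode: inhibition of 0.5 nM 17-beta-estradiol-driven beta-lactamase reporter in HEK 293 ER-alpha-UAS-bla cells, 18 h at 37C, CCF4 readout after 2 h at RT. Normalised to estradiol and DMSO; titration fitted to Hill.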

[18] = qHTS assay for small molecule antagonists of peroxisome proliferator-activated receptor delta signaling (AID 588535; active = well fitted inhibition curve with a large enough effect in the signal ratio, with a control signal flat, not every such curve was filed as active; the % refers to the signal ratio;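 as to max response: cells co-treated with a PPAR-delta agonist as stimulator during compound exposure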); settings: HEK293T PPARd-UAS-bla, beta-lactamase FRET ratio, 18 h; 460 nm channel
Outline: (§1)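 Cells were seeded at 4000 per well in assay medium containing 2% charcoal/dextran FBS and held 5 hrs at 37 C. Compounds were then added for 18 hrs. CCF4 substrate was applied for 2 hrs at room temperature before fluorescence reading.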

[19] = molecular target: Peroxisome proliferator-activated receptor delta (Homo sapiens) (UniProt Q03181); test: as above
Sequence of Peroxisome proliferator-activated receptor delta (Homo sapiens) (Q03181 whole entry, looked up): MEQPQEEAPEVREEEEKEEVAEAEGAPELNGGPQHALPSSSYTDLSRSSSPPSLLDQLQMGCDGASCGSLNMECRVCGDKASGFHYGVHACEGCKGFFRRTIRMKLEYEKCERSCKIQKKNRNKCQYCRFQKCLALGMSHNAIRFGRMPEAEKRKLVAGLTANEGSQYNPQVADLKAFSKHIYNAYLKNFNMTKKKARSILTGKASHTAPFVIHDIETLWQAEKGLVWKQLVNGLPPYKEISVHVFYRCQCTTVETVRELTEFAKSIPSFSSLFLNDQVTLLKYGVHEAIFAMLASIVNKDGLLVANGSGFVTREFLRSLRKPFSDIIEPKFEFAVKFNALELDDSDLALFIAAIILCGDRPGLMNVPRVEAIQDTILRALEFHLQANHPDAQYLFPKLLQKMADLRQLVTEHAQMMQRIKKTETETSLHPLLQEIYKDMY
Outline: as §1

O=C(Nc1ccccc1)Nc1ccccc1
-3.21%: max response ([15]; measured here: cell count channel max response)
inactive: outcome [1] | outcome [2] | outcome [3] | outcome [4] | outcome [5] | outcome [6] | outcome [7] | outcome [8] | outcome [9] | outcome [10] | outcome [11] | outcome [12] | outcome [13] | outcome [14] | activity change, negative = inhibition ([15]; at 57.5 µM (top of the series)) 11.8% | outcome [16] | outcome [17] | outcome [19]
-7.95%: max response [18]
11.7%: max response ([15]; measured here: lipid channel max response)
